Test results taken from the supplement of paper PMC9262897, “Low-cost anti-mycobacterial drug discovery using engineered E. coli” (Nature Communications, 2022).
Structures can show the parent of a compound that is named as a salt. ± gives the standard deviation of the averaged measurements.

What was measured:
Assay in all cases: growth (OD600 after 10 h); higher = more growth (less inhibition)
[1] = tested on: E. coli TESEC Alr+ wild-type control; details: compound 0.1 mM; raw OD600 reference: median of DMSO wells 0.241, cell-free background 0.041
Experimental: (§1)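 TESEC Mtb Alr E. coli, or the Alr+ wild-type control, in 384-well plates with Prestwick library compounds at 0.1 mM and 1% DMSO, across arabinose induction levels of 1E3 to 1E7 nM. Growth is read as OD600 after 10 h at 37 °C in triplicate biological replicates.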

E. coli TESEC Mtb Alr [2] = details: compound 0.1 mM
Experimental: as §1

E. coli TESEC Mtb Asd = details: compound 0.1 mM
Experimental: (§2)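 TESEC E. coli strains in which the native enzyme is deleted and replaced by arabinose-inducible Mtb Asd, DapB, CysH or TrpD, each grown in its selective medium. Strains were screened against the Prestwick library at 0.1 mM and 1% DMSO in 384-well format at low and high arabinose induction. Growth is read as OD600 after 10 h in triplicate.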

E. coli TESEC Mtb DapB = details: compound 0.1 mM
Experimental: as §2

[3] = tested on: E. coli TESEC Alr+ wild-type control; details: compound 0.1 mM; raw OD600 reference: median of DMSO wells 0.49, cell-free background 0.052
Experimental: (§3)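 TESEC Mtb Alr E. coli (ΔaraC ΔtolC ΔentC Δalr ΔdadX, arabinose-inducible Mtb Alr) or the Alr+ wild-type control strain, grown in defined M9-fructose medium without D-alanine in 96-well plates with Prestwick library compounds at 0.1 mM and 1% DMSO. Low Alr induction is 0.1 µM arabinose and high induction is 10 mM arabinose.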

E. coli TESEC Mtb Alr [4] = details: compound 0.1 mM; remark: listed apart in the source
Experimental: as §3

[5] = arabinose 1000 nM, raw OD600 reference: median of DMSO wells 0.294, cell-free background 0.041
[6] = arabinose 10000 nM, raw OD600 reference: median of DMSO wells 0.264, cell-free background 0.041
[7] = arabinose 100000 nM, raw OD600 reference: median of DMSO wells 0.201, cell-free background 0.041
[8] = arabinose 1000000 nM, raw OD600 reference: median of DMSO wells 0.193, cell-free background 0.041
[9] = arabinose 10000000 nM, raw OD600 reference: median of DMSO wells 0.146, cell-free background 0.041
[10] = arabinose induction (level): High, raw OD600 reference: median of DMSO wells 0.331, cell-free background 0.041
[11] = arabinose induction (level): Low, raw OD600 reference: median of DMSO wells 0.417, cell-free background 0.041
[12] = arabinose induction (level): High, raw OD600 reference: median of DMSO wells […], cell-free background 0.041
[13] = arabinose induction (level): Low, raw OD600 reference: median of DMSO wells 0.227, cell-free background 0.041
[14] = arabinose 100 nM, raw OD600 reference: median of DMSO wells 0.413, cell-free background 0.052
[15] = arabinose 10000000 nM, raw OD600 reference: median of DMSO wells […], cell-free background 0.052

Row | SMILES | growth [1] | growth (E. coli TESEC Mtb Alr [2]; [5]) | growth (E. coli TESEC Mtb Alr [2]; [6]) | growth (E. coli TESEC Mtb Alr [2]; [7]) | growth (E. coli TESEC Mtb Alr [2]; [8]) | growth (E. coli TESEC Mtb Alr [2]; [9]) | growth (E. coli TESEC Mtb Asd; [10]) | growth (E. coli TESEC Mtb Asd; [11]) | growth (E. coli TESEC Mtb DapB; [12]) | growth (E. coli TESEC Mtb DapB; [13]) | growth [3] | growth (E. coli TESEC Mtb Alr [4]; [14]) | growth (E. coli TESEC Mtb Alr [4]; [15])
1 | Cc1cc(C)nc(NS(=O)(=O)c2ccc(N)cc2)n1 [Sulfamethazine sodium salt] | 0.242 ± 0.0082 | 0.293 ± 0.015 | 0.252 ± 0.013 | 0.215 ± 0.016 | 0.165 ± 0.0038 | 0.142 ± 0.0032 | 0.408 ± 0.021 | 0.449 ± 0.042 | 0.191 ± 0.0082 | 0.269 ± 0.022 | 0.482 ± 0.088 | 0.413 ± 0.012 | 0.335 ± 0.0075
2 | CC(=O)c1ccc2c(c1)N(CCCN1CCC(CCO)CC1)c1ccccc1S2 [Piperacetazine] | 0.161 ± 0.0078 | 0.183 ± 0.0095 | 0.276 ± 0.015 | 0.222 ± 0.0061 | 0.115 ± 0.0049 | 0.133 ± 0.0052 | 0.175 ± 0.0042 | 0.222 ± 0.015 | 0.203 ± 0.016 | 0.243 ± 0.023 | 0.405 ± 0.0056 | 0.3984 ± 0.0027 | 0.27 ± 0.039
3 | CCc1nn(CCCN2CCN(c3cccc(Cl)c3)CC2)c(=O)n1CCOc1ccccc1 [Nefazodone HCl] | 0.0424 ± 0.00076 | 0.0444 ± 0.0031 | 0.04017 ± 0.00012 | 0.0431 ± 0.00062 | 0.0406 ± 0.00026 | 0.0473 ± 0.0025 | 0.0498 ± 0.0029 | 0.0479 ± 0.0011 | 0.05113 ± 0.00049 | 0.0483 ± 0.00036 | 0.0504 ± 0.00067 | 0.29 ± 0.2 | 0.0515 ± 0.001
4 | Nc1ccc(S(=O)(=O)c2ccc(N)cc2)cc1 [Dapsone] | 0.256 ± 0.0028 | 0.282 ± 0.019 | 0.23 ± 0.0077 | 0.227 ± 0.019 | 0.1616 ± 0.0011 | 0.141 ± 0.0065 | 0.433 ± 0.092 | 0.339 ± 0.012 | 0.214 ± 0.0025 | 0.25 ± 0.058 | 0.491 ± 0.054 | 0.422 ± 0.01 | 0.367 ± 0.018
5 | CN(C)CCN(Cc1ccccc1)c1ccccn1 [Tripelennamine hydrochloride] | 0.203 ± 0.0015 | 0.281 ± 0.0071 | 0.254 ± 0.0058 | 0.181 ± 0.0046 | 0.184 ± 0.003 | 0.133 ± 0.004 | 0.232 ± 0.055 | 0.329 ± 0.1 | 0.177 ± 0.0099 | 0.209 ± 0.027 | 0.537 ± 0.091 | 0.406 ± 0.0074 | 0.307 ± 0.0053
6 | COC(=O)Nc1nc2cc([S+]([O-])c3ccccc3)ccc2[nH]1 (stereo not drawn) [Oxfendazol] | 0.251 ± 0.016 | 0.304 ± 0.014 | 0.2674 ± 0.00072 | 0.195 ± 0.024 | 0.165 ± 0.0037 | 0.1348 ± 0.00046 | 0.276 ± 0.08 | 0.382 ± 0.044 | 0.173 ± 0.0069 | 0.174 ± 0.042 | 0.634 ± 0.024 | 0.407 ± 0.011 | 0.312 ± 0.022
7 | CCCCOc1ccc(C(=O)CCN2CCCCC2)cc1 [Dyclonine hydrochloride] | 0.208 ± 0.004 | 0.278 ± 0.0053 | 0.252 ± 0.0069 | 0.183 ± 0.0081 | 0.143 ± 0.0049 | 0.144 ± 0.0069 | 0.269 ± 0.064 | 0.252 ± 0.01 | 0.149 ± 0.0069 | 0.176 ± 0.012 | 0.449 ± 0.034 | 0.408 ± 0.0048 | 0.355 ± 0.033
8 | NC[C@H]1O[C@H](O[C@H]2[C@H](O[C@@H]3O[C@H](CO)[C@@H](O)[C@H]3O)[C@@H](O)[C@H](N)C[C@@H]2N)[C@H](N)[C@@H](O)[C@@H]1O [Ribostamycin sulfate salt] | 0.238 ± 0.011 | 0.286 ± 0.0099 | 0.269 ± 0.0065 | 0.182 ± 0.025 | 0.201 ± 0.015 | 0.138 ± 0.0082 | 0.37 ± 0.013 | 0.458 ± 0.012 | 0.218 ± 0.023 | 0.226 ± 0.016 | 0.549 ± 0.058 | 0.42 ± 0.011 | 0.366 ± 0.012
9 | CC[N+](C)(C)Cc1ccccc1Br [Bretylium tosylate] | 0.253 ± 0.011 | 0.323 ± 0.02 | 0.261 ± 0.0084 | 0.22 ± 0.0026 | 0.1733 ± 0.00021 | 0.1633 ± 0.00072 | 0.484 ± 0.032 | 0.476 ± 0.018 | 0.221 ± 0.025 | 0.241 ± 0.013 | 0.624 ± 0.021 | 0.409 ± 0.015 | 0.324 ± 0.017
10 | Cn1c(=O)c2[nH]cnc2n(C)c1=O [Aminophylline] | 0.246 ± 0.005 | 0.292 ± 0.012 | 0.262 ± 0.0083 | 0.196 ± 0.0098 | 0.195 ± 0.0022 | 0.134 ± 0.0058 | 0.287 ± 0.065 | 0.457 ± 0.018 | 0.226 ± 0.017 | 0.234 ± 0.023 | 0.513 ± 0.08 | 0.406 ± 0.015 | 0.355 ± 0.019
11 | CCOc1nc2cccc(C(=O)O)c2n1Cc1ccc(-c2ccccc2-c2nnn[nH]2)cc1 [Candesartan] | 0.238 ± 0.0077 | 0.297 ± 0.0053 | 0.285 ± 0.0054 | 0.212 ± 0.023 | 0.222 ± 0.015 | 0.141 ± 0.0058 | 0.292 ± 0.03 | 0.265 ± 0.029 | 0.197 ± 0.0041 | 0.205 ± 0.024 | 0.642 ± 0.092 | 0.415 ± 0.0062 | 0.355 ± 0.0055
12 | CCN(CC)CC(=O)Nc1c(C)cccc1C [Lidocaine hydrochloride] | 0.238 ± 0.0076 | 0.256 ± 0.062 | 0.273 ± 0.017 | 0.194 ± 0.01 | 0.183 ± 0.0033 | 0.146 ± 0.0067 | 0.267 ± 0.048 | 0.403 ± 0.057 | 0.204 ± 0.0083 | 0.235 ± 0.048 | 0.586 ± 0.028 | 0.41 ± 0.0091 | 0.345 ± 0.019
13 | CN1C(C)(C)CCCC1(C)C [Pempidine tartrate] | 0.245 ± 0.0082 | 0.307 ± 0.017 | 0.284 ± 0.0059 | 0.183 ± 0.026 | 0.196 ± 0.0024 | 0.143 ± 0.011 | 0.343 ± 0.023 | 0.434 ± 0.024 | 0.203 ± 0.024 | 0.239 ± 0.043 | 0.572 ± 0.089 | 0.4074 ± 0.0021 | 0.335 ± 0.011
14 | O=C(O)Cc1sc(-c2ccccc2)nc1-c1ccc(Cl)cc1 [Fentiazac] | 0.168 ± 0.0065 | 0.17 ± 0.0076 | 0.137 ± 0.0036 | 0.165 ± 0.0017 | 0.152 ± 0.0063 | 0.158 ± 0.0089 | 0.189 ± 0.0056 | 0.187 ± 0.018 | 0.206 ± 0.012 | 0.223 ± 0.029 | 0.286 ± 0.012 | 0.141 ± 0.064 | 0.14 ± 0.033
15 | CC(C)NC[C@@H](O)COc1cccc2ccccc12 [(R)-Propranolol hydrochloride] | 0.205 ± 0.01 | 0.262 ± 0.0043 | 0.291 ± 0.0066 | 0.186 ± 0.015 | 0.216 ± 0.028 | 0.142 ± 0.0024 | 0.263 ± 0.076 | 0.2622 ± 0.0023 | 0.193 ± 0.01 | 0.212 ± 0.027 | 0.58 ± 0.019 | 0.4273 ± 0.0035 | 0.326 ± 0.012
16 | CCCCOc1cc(C(=O)NCCN(CC)CC)c2ccccc2n1 [Dibucaine] | 0.216 ± 0.016 | 0.281 ± 0.0065 | 0.26283 ± 0.00023 | 0.208 ± 0.0075 | 0.154 ± 0.0091 | 0.174 ± 0.0038 | 0.239 ± 0.058 | 0.3947 ± 0.0033 | 0.184 ± 0.016 | 0.25 ± 0.025 | 0.452 ± 0.017 | 0.415 ± 0.0019 | 0.321 ± 0.025
